# Reference: PubChem BioAssay AID1645875 (National Center for Advancing Translational Sciences (NCATS), 2021)
# Where “and” joins values, the source holds several entries; their conditions need not be identical. Equal values may be shown once. Records with an inconclusive call do not appear. Calls of active or inactive are those of the source. Calls follow the shape of the dose curve; as a rule, active = well fitted inhibition curve with a large enough effect; inconclusive = small, poorly fitted or top-dose-only effect; inactive = no such curve, though single readings can be large or run the other way. Where a SMILES comes first, the peptide text is derived from it. The star is where a group is joined. AFC = O=c1cc(C(F)(F)F)c2ccc(N*)cc2o1
# Target: N-terminal Xaa-Pro-Lys N-methyltransferase 1 (Homo sapiens) (UniProt Q9BV86)
# Experiment: Orthogonal qHTS for Inhibitors of N-terminal methyltransferase 1 (NTMT1): ThioGlo Assay
# Details: NTMT1 SAHH-coupled ThioGlo fluorescence, 30 min; series mostly up to 84.5 µM
# In short: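 ThioGlo3 (15 uM) detects the thiol product formed by SAHH (10 uM) from SAM (100 uM) turnover by 125 nM NTMT1 (all final), with compounds in concentration series. Readings at ex 340/em 450 nm at start and after 30 min at room temperature; data background-normalized.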
# Chain of N-terminal Xaa-Pro-Lys N-methyltransferase 1 (Homo sapiens) (Q9BV86 whole entry, looked up): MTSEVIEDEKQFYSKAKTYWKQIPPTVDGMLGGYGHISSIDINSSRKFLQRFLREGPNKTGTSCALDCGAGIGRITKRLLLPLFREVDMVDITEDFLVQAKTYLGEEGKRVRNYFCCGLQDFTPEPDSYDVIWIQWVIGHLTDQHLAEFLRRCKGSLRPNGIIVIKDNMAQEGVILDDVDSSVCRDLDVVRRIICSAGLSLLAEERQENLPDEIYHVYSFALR
row,Compound,Potency
1,Fc1cc(Nc2nc(-c3ccncc3)nc3ccccc23)ccc1N1CCNCC1,21.8 µM (active)
2,CC(C)c1cc2c(c(O)c1O)[C@@]13CCCC(C)(C)C1[C@@H](O)[C@@H]2OC3=O (some centres undefined),12.2 µM (active)
3,COc1cccc(C2=Nn3c(nnc3-c3ccccc3C)SC2)c1,27.4 µM (active)
4,CC/C(=C(\c1ccccc1)c1ccc(OCCN(C)C)cc1)c1ccccc1,inactive
5,COc1c(C)c(C(=O)c2ccc(N)c(C(=O)O)c2)n2ccccc12,1.97 µM (active) and 1.75 µM (active)
6,NC(=O)c1cccc(-c2cc(OC(=O)NC3CCCCC3)ccc2O)c1,inactive
7,COc1cc(CCc2ccc(OCC=C(C)C)cc2)cc(OC)c1OC,inactive
8,Nc1ccc(C(=O)Nc2cccc(-c3nc(N4CCOCC4)c4oc5ncccc5c4n3)c2)cn1,22.1 µM (active)
9,NCC(O)C1CCCCCCC1 (centres undefined),inactive
10,COc1cccc(C(=O)NCCNc2nc3cc(C)cc(C)c3cc2C#N)c1,44.1 µM (active)
11,CC(=O)N[C@@H](CC(C)C)C(=O)N[C@@H](CCC(=O)O)C(=O)N[C@@H](CCC(=O)O)C(=O)N[C@@H](CC(=O)O)C(=O)Nc1ccc2c(C(F)(F)F)cc(=O)oc2c1 (Ac-LEED-{AFC}),44.1 µM (active)
12,COc1cc2nc(N3CCCC3)nc(NC3CC3)c2cc1OC,inactive
13,C#Cc1cccc(Nc2ncnc3cc(OC)c(OCCCCCCC(=O)NO)cc23)c1,22.1 µM (active)
14,CC[C@@H](c1ccc(F)c(F)c1)n1c(C(=O)OC)c(-c2ccno2)[nH]c1=S,6.98 µM (active)
15,COc1cc2nc(N3CCN(C(=O)c4ccco4)C4CCCCC43)nc(N)c2cc1OC (centres undefined),55.5 µM (active)
16,CCOc1ccc(Nc2nc(-c3c(C)nc4ccccn34)cs2)cc1,3.12 µM (active)
17,O=C(O)c1ccc(Cc2c(-c3cccc(-c4ccccc4)c3)[nH]n(-c3nc(C(=O)O)cs3)c2=O)cc1,inactive
18,COc1ccc2cc3c(NC(=O)c4ccco4)nn(C)c3nc2c1,49.4 µM (active)
19,COc1cc2c(NC3CCN(CC4CCCCC4)CC3)nc(N3CCCCC3)nc2cc1OCCOCCN(C)C,12.3 µM (active)
